ELG1 repair inh – ELG1-dependent DNA repair inhibition. HEK293T ELG1-luciferase reporter, luminescence, 16 h; DNA damage induced by 5-fluorouridine. 330,000 compounds, 2.3% hits. Potency, µM (doses to about 46.1 µM), inactives show at the highest dose activity change, negative = inhibition, hits mostly inhibitors; further: on the % scale 0 is the no-effect control and ±100 the full control effect; nearly all actives have a fitted effect of over 55% in size
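Quantitative HTS, concentration-response format. 2,000 cells/well co-treated with 5-fluorouridine and compound, 16 hr in 5% CO2 at 37 °C; ONE-Glo luminescence read after 30 min.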
Rab9 promoter act – activators of Rab9 promoter. Huh7 Rab9 promoter-luciferase reporter, luminescence, 24 h. Potency, µM (titrated, usually from 9.22 µM), without a hit: at the highest dose activation, negative = inhibition, usual class: activators. 320,000 compounds, 2.8% hits. AID 485297; further: % of control where 0% means no effect; nearly all actives have a fitted effect of over 60% in size
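Huh7 cells stably carrying Rab9 promoter–luciferase reporter, plated 1500 cells/well, compound added after 2 h and incubated 24 h at 37 °C; luciferase luminescence then read after 10 min with detection reagent.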
FLuc modulator – firefly luciferase modulation, counter-screen for miR-21 project; P08659; purified FLuc, Km substrates, luminescence inhibition; Potency, µM (titrated, usually from 57.5 µM), for the others: top-dose activity change, negative = inhibition, usual class: inhibitors; 360,000 compounds, 6.9% hits; AID 588342;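 further: plate controls were vehicle for no effect and reference inhibitor for full effect; nearly all actives have a fitted effect of over 55% in size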
Target sequence (P08659 whole entry, looked up): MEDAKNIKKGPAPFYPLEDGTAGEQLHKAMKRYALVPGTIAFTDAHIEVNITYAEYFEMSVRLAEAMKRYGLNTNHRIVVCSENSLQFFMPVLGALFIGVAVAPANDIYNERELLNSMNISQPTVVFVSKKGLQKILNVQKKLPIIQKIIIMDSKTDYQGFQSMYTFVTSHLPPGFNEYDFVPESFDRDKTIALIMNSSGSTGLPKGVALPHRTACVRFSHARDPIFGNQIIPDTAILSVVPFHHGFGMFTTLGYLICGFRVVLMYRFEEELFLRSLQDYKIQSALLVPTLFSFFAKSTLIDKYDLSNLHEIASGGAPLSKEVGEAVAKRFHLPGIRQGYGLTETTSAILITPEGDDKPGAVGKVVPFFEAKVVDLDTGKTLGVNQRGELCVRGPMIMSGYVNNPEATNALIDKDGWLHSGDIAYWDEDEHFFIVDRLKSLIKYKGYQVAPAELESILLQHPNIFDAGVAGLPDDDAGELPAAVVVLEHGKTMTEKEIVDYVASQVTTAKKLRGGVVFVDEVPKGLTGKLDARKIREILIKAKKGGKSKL
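Purified P. pyralis luciferase (10nM final) with 10uM D-luciferin and 10uM ATP (Km levels) in 50mM Tris acetate pH 7.5, 10mM Mg acetate, 0.01% Tween-20, 0.05% BSA; qHTS 6-point titration, ~60 µM downward; luminescence read.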
SMN2 splice enh – SMN2 splice variant enhancement | HEK293 SMN2-luciferase splicing reporter, luminescence, 30-36 h | 210,000 compounds, 2.8% hits | Potency, µM (highest dose often 46.1 µM), inactives show at the top dose activity change, positive = activation, hits mostly activators; further: % of control where 0% means no effect; nearly all actives have a fitted effect of over 55% in size
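qHTS luciferase splicing reporter: luminescence rises when SMN2 exon 7 is included in transfected HEK293 cells. Compound exposure lasted 30-36 h at 37C, with 4.5 mM final sodium butyrate as control, followed by a ONE-Glo read.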
ELG1 genotox – induces genotoxicity in HEK293T cells with luciferase-tagged ELG1. 330,000 compounds, 1.3% hits. AID 504466. HEK293T ELG1-luciferase reporter, luminescence, 16 h. Potency, µM (top dose mostly 46 µM), without a hit: at the top dose activity change, positive = activation, actives largely listed as activators; further: % of control where 0% means no effect; nearly all actives have a fitted effect of over 60% in size
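HEK293T cells expressing luciferase-tagged ELG1 were exposed to compound or DMSO vehicle for 16 hr at 37 °C and 5% CO2. Luciferase activity was then measured with ONE-Glo after 30 min at room temperature.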
NPC1 promoter act – NPC1 promoter activation | Huh7 NPC1 promoter luciferase reporter, 24 h | Potency, µM (highest dose often 9.22 µM), for the others: at the top dose activation, most hits filed as activators | 320,000 compounds, 2.4% hits; further: % of control where 0% means no effect; nearly all actives have a fitted effect of over 60% in size
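Luminescence from an NPC1 promoter-driven luciferase reporter in stably transfected Huh7 cells was measured after 24 h compound treatment at 37 °C, followed by 10 min ambient incubation with luciferase detection reagent.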
Numbers without * were called inactive. Shown are actives, neighbours in structure and some others; about 9.4% of the full set was active somewhere. The call rests on the fitted dose curve; in most records, active means well fitted curve in the direction sought with a large enough effect; inconclusive means small, poorly fitted or top-dose-only effect, or another doubt; inactive means no such curve, though single readings can be large; an effect the other way counts as inactive or inconclusive. Potency means the concentration at half of the fitted maximal effect.

Results for Cc1cccc(-c2nnc(SCc3cc(=O)c4cccc(Cl)c4[nH]3)n2C)c1 ?
FLuc modulator: -15%

How did COCCn1c(C)cc(C(=O)COC(=O)c2ccc(-n3nc(C)cc3C)cc2)c1C do in these assays?
ELG1 repair inh: -10%; Rab9 promoter act: 1%; FLuc modulator: inconclusive; SMN2 splice enh: -21%; ELG1 genotox: 0%; NPC1 promoter act: -9%

What do the screens show for `Cc1cccc(NC(=O)CSc2nc3n[nH]c(C)c3c(=N)n2-c2cccc(Cl)c2)c1`?
FLuc modulator: -6%

How did O=C(c1ccc2c3n(nc2c1)-c1ccc(Cl)cc1CO3)N1CCOCC1 do in these assays?
ELG1 repair inh: inconclusive; Rab9 promoter act: inconclusive; FLuc modulator: 9.5µM*; ELG1 genotox: 18µM*; NPC1 promoter act: 2µM*

What do the screens show for `O=C(NCCc1c[nH]c2ccccc12)C(=O)NCC1OCCCN1S(=O)(=O)c1cc(F)ccc1F` (stereo not drawn)?
ELG1 repair inh: 21µM*; Rab9 promoter act: -5%; FLuc modulator: -1%; SMN2 splice enh: -13%; ELG1 genotox: -21%; NPC1 promoter act: -4%

Results for C/C(=N\Nc1ccc([N+](=O)[O-])cc1)c1ccc(-n2nncc2C)cc1 ?
ELG1 repair inh: 7.3µM*; Rab9 promoter act: -7%; FLuc modulator: -14%; SMN2 splice enh: -12%; ELG1 genotox: -4%; NPC1 promoter act: -3%

What do the screens show for `CCOc1ccc(C(c2c(O)cc(C)n(CCOC)c2=O)N2CCN(c3ccccc3)CC2)cc1` (stereo not drawn)?
FLuc modulator: -17%

How did COc1cc(Cl)c(C)cc1NC(=O)Cn1cnc2sc(C)c(S(=O)(=O)N3CCCCC3)c2c1=O do in these assays?
FLuc modulator: 3%; SMN2 splice enh: -14%

Results for COc1ccc(Cl)cc1C(=O)Nc1ccccc1N1CCN(C(=O)C(C)C)CC1 ?
ELG1 repair inh: inconclusive; Rab9 promoter act: -11%; FLuc modulator: -2%; ELG1 genotox: -22%; NPC1 promoter act: -3%

What do the screens show for `O=C(Nc1ccc(N2CCOCC2)c(Cl)c1)c1ccc(F)cc1`?
ELG1 repair inh: inconclusive; Rab9 promoter act: 2.5µM*; FLuc modulator: 13µM*; SMN2 splice enh: 11µM*; ELG1 genotox: 2%; NPC1 promoter act: inconclusive

How did CCCOc1ccc(CNC(=O)c2oc3ccc4c(c3c2C)C(=O)CC(C)(CC)O4)cc1 (stereo not drawn) do in these assays?
FLuc modulator: inconclusive; SMN2 splice enh: -23%

Results for CC(C)Cc1cc(C(=O)Nc2cccc(O)c2)no1 ?
ELG1 repair inh: inconclusive; Rab9 promoter act: inconclusive; FLuc modulator: 0.67µM*; ELG1 genotox: inconclusive; NPC1 promoter act: inconclusive

What do the screens show for `CCOc1cc(/C=N/n2cnnc2)ccc1O`?
ELG1 repair inh: 0%; Rab9 promoter act: -2%; FLuc modulator: -8%; SMN2 splice enh: 7%; ELG1 genotox: 1%; NPC1 promoter act: 3%

Results for COc1cc2c(cc1OC)C1N(CC2)C(=O)CCC12C(=O)CCCC2=O (stereo not drawn) ?
SMN2 splice enh: 29%

Results for N=c1nc(N)nc2n1NC(c1ccc(F)cc1)=CS2 ?
ELG1 repair inh: inconclusive; Rab9 promoter act: -2%; FLuc modulator: 15µM*; SMN2 splice enh: 20%; ELG1 genotox: 16%; NPC1 promoter act: -1%

What do the screens show for `CC(C)CC(=O)Nc1cccc(-c2nc3ccccc3[nH]2)c1`?
ELG1 repair inh: 0%; Rab9 promoter act: -6%; FLuc modulator: 17µM*; SMN2 splice enh: inconclusive; ELG1 genotox: -2%; NPC1 promoter act: 2%

What do the screens show for `Cc1ccc(-c2nnc(SCC(=O)N3CCCc4ccccc43)o2)cc1`?
FLuc modulator: inconclusive; SMN2 splice enh: -1%

Results for Cc1c(C(=O)Nc2ccc(Oc3ccccc3)cc2)sc2nc3n(c(=O)c12)CCC3 ?
ELG1 repair inh: inconclusive; Rab9 promoter act: 0%; FLuc modulator: inconclusive; SMN2 splice enh: -38%; ELG1 genotox: -4%; NPC1 promoter act: 3%

What do the screens show for `O=C(CCc1nc2ccccc2[nH]1)NCc1ccc2c(c1)OCO2`?
ELG1 repair inh: 21%; Rab9 promoter act: -1%; FLuc modulator: -1%; SMN2 splice enh: -5%; ELG1 genotox: 1%; NPC1 promoter act: 1%

Results for Cc1ccc(/C=N/NC(=O)c2cccc([N+](=O)[O-])c2)o1 ?
ELG1 repair inh: 2%; Rab9 promoter act: 1%; FLuc modulator: -4%; SMN2 splice enh: -22%; ELG1 genotox: -1%; NPC1 promoter act: 2%

What do the screens show for `CCOC(=O)C(=Cc1ccc(-n2cncn2)cc1)C(=O)OCC`?
ELG1 repair inh: 18µM*; Rab9 promoter act: -21%; FLuc modulator: -10%; SMN2 splice enh: -56%; ELG1 genotox: -22%; NPC1 promoter act: -13%

How did COc1ccc(Nc2ccc(OC)cc2)cc1 do in these assays?
ELG1 repair inh: inconclusive; Rab9 promoter act: inconclusive; FLuc modulator: 19µM*; NPC1 promoter act: inconclusive

How did O=C1NN(c2ccc(F)cc2)C(=O)/C1=C/c1cccs1 do in these assays?
ELG1 repair inh: 3%; Rab9 promoter act: -3%; FLuc modulator: 24µM*; ELG1 genotox: -1%; NPC1 promoter act: -1%

What do the screens show for `Cc1cc(C(=O)NNc2c(Cl)cccc2Cl)no1`?
ELG1 repair inh: -1%; Rab9 promoter act: 1%; FLuc modulator: 0%; ELG1 genotox: 1%; NPC1 promoter act: -2%

Results for COc1ccccc1Nc1ccc(C(=O)NC2CCCCC2)cn1 ?
ELG1 repair inh: 25%; Rab9 promoter act: 1%; FLuc modulator: 13µM*; SMN2 splice enh: -11%; ELG1 genotox: inconclusive; NPC1 promoter act: 2%

Results for O=C(Nc1ccc(C(=O)N2CCOCC2)cc1)c1cccc(Br)c1 ?
ELG1 repair inh: 23%; Rab9 promoter act: 14%; FLuc modulator: -17%; ELG1 genotox: inconclusive; NPC1 promoter act: 12%

Results for Cc1ccc2nc(-c3ccc(Cl)c(NC(=O)COc4ccc(C(C)C)cc4)c3)oc2c1 ?
FLuc modulator: 11µM*; SMN2 splice enh: 17%

What do the screens show for `C(=C\c1nc2ccccc2[nH]1)/c1ccccc1`?
ELG1 repair inh: inconclusive; Rab9 promoter act: 0.4µM*; FLuc modulator: 0.3µM*; SMN2 splice enh: 0.28µM*; ELG1 genotox: inconclusive; NPC1 promoter act: 0.18µM*

Results for CCS(=O)(=O)N1Cc2ccccc2CC1C(=O)Nc1nc(C)cs1 (stereo not drawn) ?
ELG1 repair inh: inconclusive; Rab9 promoter act: inconclusive; FLuc modulator: 19µM*; SMN2 splice enh: 1%; ELG1 genotox: inconclusive; NPC1 promoter act: 26%

What do the screens show for `CCc1ccc(NC(=O)c2noc3c2CCC3)cc1`?
ELG1 repair inh: inconclusive; Rab9 promoter act: 0.56µM*; FLuc modulator: 0.67µM*; SMN2 splice enh: 13µM*; ELG1 genotox: 0.82µM*; NPC1 promoter act: 1µM*

How did COc1ccc2c(C)c(CCC(=O)NCCc3ccccc3OC)c(=O)oc2c1 do in these assays?
FLuc modulator: -2%; SMN2 splice enh: -1%
